# Screening results from PubChem.
# Most compounds without a hit are left out; they make up all but 7.6% or so of the library.
# MCF10A rerep: A quantitative high throughput screen for small molecules that induce DNA re-replication in MCF 10a normal breast cells. MCF 10A DNA re-replication, Hoechst nuclear intensity, 48 h. Potency, µM (series often up to 46.1 µM), for the others: top-dose activity, positive = re-replication, actives largely listed as activators. actives 2.9% (n = 350,000); further: potency means the concentration at half of the fitted maximal effect; % of control where 0% means no effect; nearly all actives have a fitted effect of over 50% in size
# KB-V1 MDR tox: qHTS assay for MDR1-selective chemotherapeutics: Primary screen using the drug-selected MDR subline cells KB-V1 | KB-V1 MDR cells viability, CellTiter-Glo, 72 h | actives 3.4% (n = 400,000) | Potency, µM (titrated, usually from 46.1 µM), usual class: cytotoxic; further: potency means the concentration at half of the fitted maximal effect; on the % scale 0 is the no-effect control and ±100 the full control effect; nearly all actives have a fitted effect of over 60% in size
#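 Following 72 h at 37 degrees C with compound, KB-V1 cell viability was read by CellTiter-Glo luminescence, medium being phenol-red-free DMEM plus 10% FBS; concentration-response parameters came from normalized, curve-fitted qHTS data.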
# KCNH2 3.1 block: qHTS for Inhibitors of KCHN2 3.1: Mutant qHTS. activity change, % (tested at about 1.8 µM). U2OS KCNH2 3.1, thallium flux FluxOr; stronger effect = lower value. actives 0.95% (n = 340,000);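 active means maximum activity change below -70%; inconclusive means maximum activity change from -70% to -50%; inactive means maximum activity change above -50%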;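 further: thallium influx rate constant from kinetic fluorescence after stimulation buffer; on the % scale 0 is the no-effect control and ±100 the full control effect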
#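 Measured as rate of thallium-driven FluxOr signal in transduced U2OS cells carrying the 3.1 channel, read kinetically for 2 min upon stimulation; values are rate constants scaled to DMSO control wells.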
# KCNH2 WT inh: qHTS for Inhibitors of KCHN2 3.1: Wildtype qHTS; actives 0.37% (n = 340,000); U2OS, BacMam KCNH2, thallium flux FluxOr; stronger effect = lower value; activity change, % at 1.84 µM; Voltage-gated inwardly rectifying potassium channel KCNH2 (Homo sapiens), Q12809;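 active means maximum activity change below -70%; inconclusive means maximum activity change between -70% and -50%; inactive means maximum activity change above -50%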; further: on the % scale 0 is the no-effect control and ±100 the full control effect
#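 U2OS cells transduced with wild-type KCNH2 virus are loaded with FluxOr dye for 45 min, and thallium flux is measured in kinetic reads before and after stimulation buffer. Rate constants are normalized to DMSO controls.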
# SW480 rerep: A quantitative high throughput screen for small molecules that induce DNA re-replication in SW480 colon adenocarcinoma cells; actives 1.8% (n = 340,000); Potency, µM (top dose mostly 46.1 µM), without a hit: top-dose re-replication activation, most hits filed as activators; SW480 DNA re-replication, Hoechst DNA content imaging, 48 h; further: potency means the concentration at half of the fitted maximal effect; % of control where 0% means no effect; nearly all actives have a fitted effect of over 55% in size
#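 Treated cells incubate 48 hr (37 C, 5% CO2), are stained 40 min with Hoechst, and nuclear fluorescence is enumerated; a rise in nuclei with high DNA signal marks re-replication.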
# KB-3-1 cytotox: qHTS assay for MDR1-selective chemotherapeutics: Primary screen using the parental adenocarcinoma cell KB-3-1. KB-3-1 viability, CellTiter-Glo ATP luminescence, 72 h. Potency, µM (series often up to 46.1 µM), most hits filed as cytotoxic. actives 1.4% (n = 400,000); further: potency means the concentration at half of the fitted maximal effect; on the % scale 0 is the no-effect control and ±100 the full control effect; nearly all actives have a fitted effect of over 60% in size
#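 Parental KB-3-1 adenocarcinoma cells in phenol-red-free DMEM with 10% FBS were pin-treated with compounds at several concentrations, incubated 72 h at 37 °C, and viability read by CellTiter-Glo luminescence; concentration-effect curves were fitted after normalization.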
# Starred values were filed as active, the others as inactive; i = inactive; ? = inconclusive; · = not tested or not shown. Unless noted, the call rests on the fitted dose curve; in most records, active means well fitted curve in the direction sought with a large enough effect; inconclusive means small, poorly fitted or top-dose-only effect, or another doubt; inactive means no such curve, though single readings can be large; an effect the other way counts as inactive or inconclusive.
SMILES,MCF10A rerep,KB-V1 MDR tox,KCNH2 3.1 block,KCNH2 WT inh,SW480 rerep,KB-3-1 cytotox
Nc1cccc2c1C(=O)N(C(=O)/C=C/c1cccc(Br)c1)C2=O,21µM*,?,-17,0,?,i
CC(NC(=O)c1ccccc1Cl)C1CC2CCC1C2 (stereo not given),-4%,i,11,5,-8%,i
O=[N+]([O-])c1ccc(N=Nc2c(Cl)cc(O)cc2Cl)cc1,?,i,-28,-6,?,18µM*
COc1cc(/C=N/Nc2ncnc3sc4c(c23)CCC4)ccc1O,?,i,8,1,23µM*,?
Cc1nc(SCC(=O)N(C)Cc2ccco2)c2c(C)c(C)sc2n1,?,?,1,4,26%,?
COCCn1c(=NC(=O)c2ccc(S(=O)(=O)N3CCCc4ccccc43)cc2)sc2cc(S(C)(=O)=O)ccc21,?,1.8µM*,-35,3,?,i
CCOc1ccc(NC(=O)[C@@H]2CCCN2C(=O)c2cccs2)cc1S(=O)(=O)N1CCCCC1,-1%,9.2µM*,7,-9,8%,i
CCCCCCCCCS(=O)(=O)N/N=C/c1cccc([N+](=O)[O-])c1,15µM*,i,11,-10,0%,i
CO/N=C/c1ccc(N2CCCC2)c([N+](=O)[O-])c1,-7%,?,11,30,-5%,i
Cc1c(C)c2cc3c(c(C)c2oc1=O)OCN(CCc1ccc(F)cc1)C3,·,i,·,·,·,i
CCN(CC)c1ccc(NC(=O)c2c(C)nn(-c3ccc(F)cc3)c2-n2cccc2)c(C)c1,·,21µM*,·,·,·,?
Cc1ccc(C)c(/C=C/C(=O)c2ccccc(=O)c2O)c1,18µM*,8.2µM*,11,9,-651%,12µM*
COc1ccc(-c2cc(C(F)(F)F)nc(N3CCN(C)CC3)n2)cc1,?,12µM*,-8,-3,-3%,?
COc1ccc(N(CC(=O)N2CCCCC2)S(=O)(=O)c2c(C)nn(C)c2C)cc1,-3%,i,4,2,-5%,i
Cc1ccc2nc3c(cc(C#N)c(=O)n3-c3nnc(SCc4ccc(F)cc4)s3)c(=O)n2c1,·,i,·,·,·,i
Cc1ccc(C)c(OCCCN2CCNCC2)c1,?,i,-5,6,-50%,i
Cc1ccc(C(=O)NC2CCN(CC(=O)NC3CCC(C)CC3)CC2)cc1 (stereo not given),8%,i,-2,-10,9%,?
O=C(/C=C/c1cccc(Br)c1)N1CCN(c2cccc(C(F)(F)F)c2)CC1,?,?,-6,-18,?,i
CCOC(=O)N1CCC(NC(=O)CCc2c(C)nc3c(c(C)nn3C(C)(C)C)c2C)CC1,4%,3.7µM*,-20,6,8%,?
Cc1ccc(C2=NN(C(=O)CCl)C(c3ccco3)C2)o1 (stereo not given),21µM*,?,16,2,?,?
COc1ccccc1CNC(=O)C1CCN(S(=O)(=O)c2ccc3c(c2)OCCCO3)CC1,0%,18µM*,-5,6,21%,i
O=C(Nc1ccc(Cl)cc1)c1ccc(-n2cnnc2)cc1,·,i,·,·,·,i
O=[N+]([O-])c1ccc(/C=C2\CCC(C3=CCCC3)=C2N2CCOCC2)cc1,23µM*,?,5,-13,?,i
CCSc1nnc(CSc2ncccn2)n1C,1%,i,-7,7,-5%,i
CCCN(C(=O)c1cc(S(=O)(=O)N2CCCCCC2)ccc1OC)C1CCS(=O)(=O)C1 (stereo not given),6%,i,-3,-11,-3%,i
CCCCn1c(C)nc2cc(S(=O)(=O)N3CCOCC3)ccc21,0%,i,-9,11,4%,i
